miR-122 sensor: blocks miR-122 activity in Huh7 sensor cells | Huh7 miR-122 Renilla luciferase sensor, 48 h; neutral wells = 0, positive control = 100 | activation (reporter increase), % at 12.5 µM | 340,000 compounds, 0.3% hits | AID 602342;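 active = mean replicate activation score at least 90 and every replicate individually at or above 90; inconclusive = only one of the two criteria met; inactive = neither criterion met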;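 note: higher luciferase means less miR-122 activity so hits act as miR-122 inhibitors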
MITF act: MITF TRPM1 promoter activation in melanoma cells | 300,000 compounds, 0.75% hits | SK-MEL-5 TRPM1-promoter luciferase, 24 h; % of positive control, neutral wells = 0 | activation, % at 12.5 µM | AID 588334;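 active = mean activation of at least 80% with every replicate also reaching 80%; inconclusive = mean reaches 80% but some replicate falls short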;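 note: 0% = neutral control wells and 100% = parthenolide positive control wells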
NSD2 inh: inhibitors of human histone methyltransferase NSD2; O96028; NSD2 peptide methylation, AlphaScreen, 120 min; inhibition, % at 12.5 µM; 310,000 compounds, 0.54% hits
Target sequence (O96028 whole entry, looked up): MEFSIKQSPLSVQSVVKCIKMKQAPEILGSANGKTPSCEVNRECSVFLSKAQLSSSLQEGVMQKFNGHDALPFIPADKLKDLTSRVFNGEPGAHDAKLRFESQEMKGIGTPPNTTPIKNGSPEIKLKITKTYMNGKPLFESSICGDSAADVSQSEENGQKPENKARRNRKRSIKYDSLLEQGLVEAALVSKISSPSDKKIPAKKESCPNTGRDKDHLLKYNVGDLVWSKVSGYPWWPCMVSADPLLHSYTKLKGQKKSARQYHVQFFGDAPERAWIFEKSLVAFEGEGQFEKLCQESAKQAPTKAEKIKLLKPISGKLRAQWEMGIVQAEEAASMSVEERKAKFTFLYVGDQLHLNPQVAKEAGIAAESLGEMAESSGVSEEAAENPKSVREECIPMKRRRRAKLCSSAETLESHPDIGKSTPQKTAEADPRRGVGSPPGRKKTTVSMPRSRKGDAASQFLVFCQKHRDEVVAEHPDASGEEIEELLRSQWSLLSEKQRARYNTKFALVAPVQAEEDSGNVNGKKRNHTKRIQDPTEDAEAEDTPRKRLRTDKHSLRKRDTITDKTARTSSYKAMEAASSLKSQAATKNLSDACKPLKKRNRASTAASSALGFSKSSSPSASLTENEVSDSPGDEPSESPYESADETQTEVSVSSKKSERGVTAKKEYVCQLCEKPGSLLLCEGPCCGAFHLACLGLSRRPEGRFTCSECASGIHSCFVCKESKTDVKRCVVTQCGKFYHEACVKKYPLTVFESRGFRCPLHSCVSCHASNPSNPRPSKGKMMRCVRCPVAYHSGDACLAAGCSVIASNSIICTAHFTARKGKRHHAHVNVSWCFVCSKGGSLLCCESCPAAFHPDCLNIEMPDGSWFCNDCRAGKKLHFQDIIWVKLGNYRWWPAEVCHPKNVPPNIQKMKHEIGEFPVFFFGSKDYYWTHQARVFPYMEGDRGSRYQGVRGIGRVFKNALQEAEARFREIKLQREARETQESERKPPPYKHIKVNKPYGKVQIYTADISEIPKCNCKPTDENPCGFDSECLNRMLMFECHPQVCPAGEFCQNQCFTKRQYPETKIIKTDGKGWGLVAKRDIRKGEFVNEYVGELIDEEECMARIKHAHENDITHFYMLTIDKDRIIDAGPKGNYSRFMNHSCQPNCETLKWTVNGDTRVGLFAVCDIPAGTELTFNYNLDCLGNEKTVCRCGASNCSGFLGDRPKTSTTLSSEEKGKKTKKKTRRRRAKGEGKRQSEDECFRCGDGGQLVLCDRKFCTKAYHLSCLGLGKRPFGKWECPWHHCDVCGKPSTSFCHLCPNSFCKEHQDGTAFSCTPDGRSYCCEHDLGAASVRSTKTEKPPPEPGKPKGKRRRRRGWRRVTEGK
GSIS activator: GLuc luminescence reporter in INS-1E cells, primary screen for activators of glucose-dependent secretion of insulin; INS-1E GLuc reporter insulin secretion, 2-3 h; activation, % at 16.6 µM; 370,000 compounds, 0.61% hits; AID 743287;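 active = lowest replicate activation of at least 40%, so every replicate reaches that level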;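 note: 0% = median of neutral control wells and 100% = median of IBMX positive control wells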
Wnt act: Wnt/beta-catenin pathway activation | Wnt/beta-catenin reporter cell assay, activator, plate reader | activation, % at 9.35 µM | 300,000 compounds, 1.2% hits; in the data active = activation above about 30%, passing the limit was not always enough; inconclusive = no clear call, values can overlap the other calls;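 note: 0% = neutral control wells and 100% = positive control wells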
Dyrk1A ADPGlo: blocks rat Dyrk1A kinase activity. ADP-Glo luminescence, NFATc1 peptide. AID 504441. inhibition, % at 12.5 µM. Q63470. 310,000 compounds, 0.43% hits;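 note: plate controls were vehicle with enzyme for no effect and no enzyme for full effect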
* hit, by the source's call; ? = inconclusive; . = no result given; [ ] = another dose, or the depositor's remark. Rows were chosen to be rich in hits. Some 2.4% of all compounds tested hit in one or more screens of this group. Cut-off read from the data, not from the text of the source, unless noted: active = inhibition above about 50%; inactive = the rest.

SMILES	miR-122 sensor	MITF act	NSD2 inh	GSIS activator	Wnt act	Dyrk1A ADPGlo
O=S(=O)(c1ccccc1)n1ccc(-c2cnc(-c3ccccc3)s2)n1	-7	98*	0	-25	45*	0
CCC(=O)N1[C@@H]2CN(C(=O)c3ccncc3)c3ccccc3[C@@H]2[C@@H]1CO	17[16.7 µM]	.	.	5	.	.
CN(Cc1ccccc1)S(=O)(=O)c1ccc(NC(=S)NC(=O)C2CCCCC2)cc1	125*	14	-1	2	-4	9
COc1cc(/C=N/NC(=S)NCc2ccccc2)ccc1OCC#N	.	9	-1	117*	.	1
C[C@H](CO)N1C[C@H](C)[C@@H](CN(C)C(=O)Nc2ccc3c(c2)OCO3)Oc2cc(C3=CCCC3)ccc2S1(=O)=O	3[16.7 µM]	.	.	-6	.	.
CC(=O)c1ccc(NC(=O)Nc2ccc(Cl)cc2)cc1	-1	125*	.	-6	17	-4
CCOC(=O)CSc1nc2cc3c(cc2cc1C#N)OCCO3	-1	61	-5	1	8	1
COc1ccc(/C(N)=N/OC(=O)C2CCCCC2)cc1OC	.	88*	-4	6	26	2
O=C1c2sc3nc4ccccc4n3c2C(=O)N1c1ccccc1Cl	1	4	-1	.	3	8
Cc1c2cc(O)c(=O)cc-2oc2cc(O)c(O)cc12	5	-26	.	7	-4	13
O=C(O)c1cc(N/N=C/C=C/c2ccccc2[N+](=O)[O-])ccc1Cl	-5	56	15	-8	60*	4
O=C1S/C(=C\c2cccs2)C(=O)N1c1ccc(O)cc1	-10	98*	0	1	44*	2
F[B-](F)(F)COc1ccccc1	2	2	.	88*	3	41
Oc1ccc(Nc2nc(-c3ccc4ccccc4c3)cs2)cc1	-21	-6	10	-22	.	1
COC(=O)[C@@H]1[C@@H](CO)[C@@H]2Cn3c(cccc3=O)[C@@H]2N1C(=O)C1CCC1	-2[16.7 µM]	.	.	13	.	.
CC(C)C#Cc1ccc2c(c1)O[C@H](CN(C)CC1CC1)[C@H](C)CN([C@H](C)CO)S2(=O)=O	14[16.7 µM]	.	.	-4	.	.
COc1cccc2cc(-c3nc(-c4cccs4)cs3)c(=O)oc12	-6	85*	.	.	59*	-5
Cc1cc(C(=O)Nc2cccc(O)c2)c(C)o1	-4	3	7	57*	.	1
CCCCn1c(=O)[nH]c(=O)c2c1nc(-c1ccc(OC)c(Br)c1)n2CC(C)C	-12	9	2	-13	0	1
O=C(CN1C(=O)CCC1=O)Nc1nc(-c2ccccn2)cs1	3	0	.	1	-1	-1
CC(C)(C)NS(=O)(=O)c1ccc(OCC(=O)Nc2ccc3c(c2)OCCO3)cc1	112*	-2	-8	.	.	-8
CC1CCc2sc(C(=O)NC3CCCCC3)cc2C1 (stereo not drawn)	13	.	-1	15	54*	-1
COCc1cn(CC[C@@H]2CC[C@@H](NC(=O)CCN3CCCCC3)[C@@H](CO)O2)nn1	.	.	.	12	.	.
O=C(c1ccccc1)N1CC2(C1)[C@H](c1ccccc1)[C@H](CO)N2Cc1cc(F)ccc1F	.	.	.	-25	.	.
COc1ccc(NC(=O)Nc2ccc3c(c2)CC(=O)N([C@@H](C)CO)C[C@H](C)[C@@H](CN(C)Cc2ccncc2)O3)cc1	-8[16.7 µM]	.	.	15	.	.
CCNC(=O)C[C@@H]1CC[C@@H]2[C@@H](COc3ccc(NC(=O)Cc4cccs4)cc3C(=O)N2C)O1	13[16.7 µM]	.	.	6	.	.
O=c1oc2ccccc2cc1-c1nc(-c2cccs2)cs1	.	3	-2	.	.	-3
Cc1ccccc1/C=C1\CCCc2ccccc2C1=O	-4	.	-1	.	77*	3
CCOC(=O)CSc1nc2cc(C)ccc2cc1C#N	30	40	-10	.	49*	1
